{"source": "PubChem BioAssay (NCATS)", "note": "Records with an inconclusive call do not appear. Values without a mark were called inactive. Calls of active or inactive are those of the source. The call rests on the fitted dose curve; in most records, active means well fitted inhibition curve with a large enough effect; inconclusive means small, poorly fitted or top-dose-only effect; inactive means flat fitted curve, though single readings scatter. On the % scale 0 is the no-effect control and ±100 the full control effect."}
{"test": "P-glycoprotein substrates identified in KB-8-5-11 adenocarcinoma cell line, qHTS therapeutic library screen (AID 1346987); further: nearly all actives have a fitted effect of over 65% in size", "conditions": "KB-8-5-11 (P-gp overexpressing) viability, CellTiter-Glo, 72 h; series mostly up to 44.5 µM; activity change, negative = cytotoxicity: at the top concentration", "summary_of_the_method": "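Human cervical adenocarcinoma KB-8-5-11 cells, selected in colchicine to over-express P-gp and assayed without it, were exposed for 72 h to titrated compounds. An ATP-based luminescent viability signal gave AC50.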"}
{"smiles": "O=C(NC1CCN(CC(F)(F)F)CC1)c1ccc(-c2cccc(F)c2)nc1", "activity change, negative = cytotoxicity": "-16.9%"}
{"smiles": "CC(O)C(O)/C=C/C=C/C(=O)O[C@@H]1C=C(C(=O)O)[C@](O)(CO)[C@@]2(C)CCCC(C)(C)[C@H]12", "note": "(some centres undefined)", "activity change, negative = cytotoxicity": "2.09% [at 17.3 µM]"}
{"smiles": "C=C1CCC2C(C)(C)CC(O)CC2(C)C1CCC(C)CCOC(=O)CCC(=O)O", "note": "(centres undefined)", "activity change, negative = cytotoxicity": "-13.1% [at 17.3 µM]"}
{"smiles": "CC(=O)O[C@@H]1[C@H](OC(C)=O)C[C@@]2(C)C(CC[C@@H](C)[C@]23Cc2c(O)cc4c(c2O3)CN([C@@H](CCC(=O)O)C(=O)O)C4=O)C1(C)C", "note": "(some centres undefined)", "outcome": "inactive [at 17.3 µM]"}
{"smiles": "CC(C)=CC[C@H]1O[C@]2(O)C([C@H]3CCC4[C@@]5(C)CC[C@H](O[C@@H]6O[C@H](CO)[C@H](O)[C@H](O[C@@H]7O[C@H](CO)[C@@H](O)[C@H](O)[C@H]7O)[C@H]6O[C@@H]6O[C@@H](C)[C@H](O)[C@@H](O)[C@H]6O)C(C)(C)C5CC[C@@]4(C)[C@]3(C)[C@H]2O)[C@@]1(C)O", "note": "(some centres undefined)", "activity change, negative = cytotoxicity": "9.26% [at 9.29 µM]"}
{"smiles": "CC1=CC(=O)C(=C(C)C)CC2C(C)(O)CCC12O", "note": "(centres undefined)", "activity change, negative = cytotoxicity": "0.343%"}
{"smiles": "C=C1C(O)CC2C(C(=O)O)=COC(OC3OC(CO)C(O)C(O)C3OC(=O)/C=C\\c3ccc(O)cc3)C12", "note": "(centres undefined)", "outcome": "inactive [at 17.3 µM]"}
{"smiles": "C=CCc1cc(OC)c(OC(C)C(O)c2ccc(O)c(OC)c2)c(OC)c1", "note": "(centres undefined)", "activity change, negative = cytotoxicity": "-11.9%"}
{"smiles": "C=C1CC[C@@H]2[C@](C)(CO)[C@H](O[C@@H]3O[C@H](CO)[C@@H](O)[C@H](O)[C@H]3O)CC[C@@]2(C)[C@@H]1C/C=C1/C(=O)OC[C@H]1O", "activity change, negative = cytotoxicity": "-13.1% [at 17.3 µM]"}
{"smiles": "OC[C@H]1O[C@@H](OCc2ccccc2)[C@H](O)[C@@H](O)[C@@H]1O", "outcome": "inactive"}
{"smiles": "COc1c(C)c(OCC(O)C(C)(C)O)cc2c1CNC2=O", "note": "(centres undefined)", "activity change, negative = cytotoxicity": "7.76%"}
{"smiles": "CC(C)=CCC[C@](C)(O[C@@H]1O[C@H](CO[C@@H]2OC[C@H](O)[C@H](O)[C@H]2O)[C@@H](O)[C@H](O)[C@H]1O)[C@H]1CC[C@]2(C)[C@@H]1[C@H](O)C[C@@H]1[C@@]3(C)CC[C@H](O[C@@H]4O[C@H](CO)[C@@H](O)[C@H](O)[C@H]4O[C@@H]4O[C@H](CO)[C@@H](O)[C@H](O)[C@H]4O)C(C)(C)[C@@H]3CC[C@]12C", "outcome": "inactive [at 17.3 µM]"}
{"smiles": "O=C(O)c1ccnc(-c2cc(C(=O)NCCc3ccccc3)ccn2)c1", "activity change, negative = cytotoxicity": "3.94%"}
{"smiles": "C=C1C[C@]23C[C@H]1CC[C@H]2[C@]1(C)CC[C@H](O)[C@@](C)(C(=O)O)[C@H]1[C@@H]3C(=O)O", "activity change, negative = cytotoxicity": "-4.52%"}
{"smiles": "CC1C(=O)OCC2=CC[N+]3([O-])CCC(OC(=O)C(C)(O)C1(C)O)C23", "note": "(centres undefined)", "activity change, negative = cytotoxicity": "8.19%"}
{"smiles": "OC[C@H]1O[C@@H](OCCc2ccccc2)[C@H](O)[C@@H](O)[C@@H]1O", "outcome": "inactive"}
{"smiles": "O=C(OCC1=C[C@@H](O)[C@@H]2C=CO[C@@H](O[C@@H]3O[C@H](CO)[C@@H](O)[C@H](O)[C@H]3O)[C@H]12)c1ccc(O)cc1", "activity change, negative = cytotoxicity": "7.61% [at 17.3 µM]"}
{"smiles": "CN1CCN(c2nc(-c3ccc(C(=O)NC4(C(=O)NCC#N)CCCCC4)cc3)cs2)CC1", "activity change, negative = cytotoxicity": "6.11%"}
{"smiles": "NC(=O)NCCCC(NC(=O)Cc1ccccc1)C(=O)O", "note": "(centres undefined)", "activity change, negative = cytotoxicity": "8.32%"}
{"smiles": "COc1cc(O)cc2c1C(=O)OC(C)C2", "note": "(centres undefined)", "outcome": "inactive"}
{"smiles": "CC(O)C/C=C/C=C/C(=O)OC1C=C2COC(=O)C2(O)C2(C)CCCC(C)(C)C12", "note": "(centres undefined)", "activity change, negative = cytotoxicity": "9.95%"}
{"smiles": "CC(C)=CCC[C@](C)(O[C@@H]1O[C@H](CO)[C@@H](O)[C@H](O)[C@H]1O)[C@H]1CC[C@]2(C)[C@@H]1[C@H](O)CC1[C@@]3(C)CC[C@H](O)C(C)(C)C3[C@@H](O[C@@H]3O[C@H](CO)[C@@H](O)[C@H](O)[C@H]3O[C@@H]3O[C@@H](C)[C@H](O)[C@@H](O)[C@H]3O)C[C@]12C", "note": "(some centres undefined)", "outcome": "inactive [at 9.29 µM]"}
{"smiles": "C=CC(C)(O)CC/C=C(\\C)COC1O[C@H](CO)[C@@H](O)[C@H](O)[C@H]1O", "note": "(some centres undefined)", "activity change, negative = cytotoxicity": "-4.9%"}
{"smiles": "O=C(OCc1ccccc1O[C@@H]1O[C@H](CO)[C@@H](O)[C@H](O)[C@H]1O)C1(O)C=CCCC1O", "note": "(some centres undefined)", "activity change, negative = cytotoxicity": "8.75% [at 17.3 µM]"}
{"smiles": "COC(=O)[C@H](O)[C@H]1C(C)(C)[C@H](OC(C)=O)[C@@]2(O)C(=O)[C@]1(C)C1CC[C@]3(C)C(CC(=O)O[C@H]3c3ccoc3)[C@]13O[C@@H]32", "note": "(some centres undefined)", "activity change, negative = cytotoxicity": "-5.25% [at 17.3 µM]"}
{"smiles": "CC1(O)CC(O)C2C(C(=O)O)=COC(OC3OC(CO)C(O)C(O)C3OC(=O)/C=C/c3ccc(O)cc3)C21", "note": "(centres undefined)", "outcome": "inactive [at 17.3 µM]"}
{"smiles": "C[C@H]1CC[C@H]2[C@@H](C=C[C@@](C)(O)[C@]2(C)C(=O)CCO)C1", "activity change, negative = cytotoxicity": "5.93%"}
{"smiles": "COc1ccc(CC(NC(C)=O)C(=O)O)cc1", "note": "(centres undefined)", "outcome": "inactive"}
{"smiles": "C=C1CC[C@@]2(OC1)O[C@H]1CC3C4CC=C5C[C@@H](O[C@@H]6O[C@@H](C)[C@H](O)[C@@H](O)[C@H]6O)C[C@@H](O[C@@H]6O[C@H](C)[C@H](O)[C@H](O)[C@H]6O[C@@H]6O[C@@H](C)[C@H](O)[C@@H](O)[C@H]6O)[C@]5(C)C4CC[C@]3(C)[C@H]1[C@@H]2C", "note": "(some centres undefined)", "activity change, negative = cytotoxicity": "5.67% [at 9.29 µM]"}
